Assay in all cases: NCI-60 one-dose screen, 48 h (100 = growth as untreated, 0 = no growth, -100 = all killed)
Common to all, as to settings: 10 µM unless noted

Assay [1] concerns HCT-15 colon.
The subject of assay [2] is HT29 colon.
The subject of assay [3] is SNB-75 CNS.
Assay [4] deals with SNB-19 CNS.
Assay [5] deals with U251 CNS.
Assay [6] concerns PC-3 prostate.
For assay [7], the system named is SK-MEL-5 melanoma.
In assay [8] the test system is UACC-62 melanoma.
For assay [9], the system named is LOX IMVI melanoma.
For assay [10], the system named is SK-MEL-28 melanoma.
The test system of assay [11] is EKVX NSCLC.
Assay [12] relates to SN12C renal.
Assay [13] concerns UO-31 renal.
Assay [14] concerns TK-10 renal.
Assay [15] concerns ACHN renal.
In assay [16] the test system is A498 renal.
Assay [17] relates to CCRF-CEM leukemia.
The subject of assay [18] is MOLT-4 leukemia.
The subject of assay [19] is CAKI-1 renal.

Experimental findings from PubChem BioAssay (NCI) are described below.

This is part of a sample that, as a whole, favours compounds with a hit. Of some 83,000 tested, about 20% had one in any assay.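 Method: cells in 96-well plates; compound added at one concentration; 48 h incubation; percent growth measured; values under 10 scored active.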 A number with no mark means an inactive call. Calls of active or inactive are those of the source.

Regarding `C=CCn1c(SCC(=O)Nc2ccc(C(=O)/C=C/c3ccc(Cl)cc3)cc2)nnc1-c1c[nH]c2ccccc12`, the growth in assay [1] was 62.9%; in assay [2], 88.7%; in assay [3], 93.5%; in assay [4], 76.1%; in assay [5], 76.3%; in [6] it was 58.4%. The growth was 42.9% in [7]; 57.4% in [8]; 1.53% (active) in [9]; 90.2% in [10]; 56.1% in [11]; 71.5% in assay [12]. Moreover, the growth was 47.8% in assay [13]; 103% in assay [14]; 77.6% in [15]; 91.4% in assay [16]; 75.3% in [17]; 66.4% in assay [18].
Consider `Cc1cc(C(NC(=O)CCCCCNc2cccc3c2C(=O)N(C2CCC(=O)NC2=O)C3=O)c2ccc3c(c2)OC(F)(F)O3)c(O)c2ncccc12` (configuration not stated), for which the growth is 72.2% in assay [1]; 71.8% in [2]; 50.8% in assay [3]; 51.6% in assay [4]; 33.6% in assay [5]; 32.3% in assay [6]. For the same compound, the growth in assay [7] is 37%; in assay [8] it was 63.3%; in assay [9], 57.9%; in assay [10], 81%; in [11], 71.3%; in assay [12] it was 49.9%. Besides, the growth in [13] was 77.2%; in [14], 93.8%; in assay [15] it was 63.5%; in assay [19], 50%; in [16], 95.1%; in [17], 38.6%. In addition, the growth in [18] is 42.5%.
As to `O=C1CCCC2=C1C(c1c[nH]c3ccc(Br)cc13)Cc1cc(Br)ccc1N2` (configuration not stated), the growth in assay [1] is 26.5%; in [2] it was 12.2%; in assay [3], 39.8%; in assay [4], 32.6%; in [5] it was 31.6%; in assay [6], 9.76% (active). The growth was 43% in assay [7]; 10.4% in assay [8]; 14.1% in [9]; 54.3% in assay [10]; 41.9% in [11]; 34.5% in [12]. Further, the growth in [13] was 36.3%; in [14] it was 94.8%; in [15], 36.2%; in [19] it was 24.7%; in assay [16], 13.5%; in assay [17], 6.67% (active). Besides, in [18], the growth is 21.5%.
Turning to `COc1cc(-c2nc(SCCC(C)C)nc(NNC(=O)c3ccncc3)c2C#N)cc(OC)c1OC`, the growth in assay [1] is 78.1%; in assay [2], 42.9%; in assay [3], 27.1%; in assay [4] it was 66%; in assay [5], 79.7%; in [6] it was 78.6%. For the same compound, the growth in assay [7] is 84.4%; in assay [8] it was 38.1%; in [9] it was 53.4%; in assay [10] it was 85.8%; in [11] it was 54.7%; in assay [12], 60.4%. The growth was 19.3% in assay [13]; 52.8% in [14]; 23% in assay [15]; 37.8% in assay [19]; 41.9% in [16]; 95.8% in assay [17]. The growth in assay [18] was 68.7%.
Take `COc1cc2oc(-c3cccc(NC(=O)c4cc(N)ccc4Cl)c3)cc(=O)c2c(OC)c1OC`: the growth is 85.7% in [1]; 110% in assay [2]; 101% in assay [3]; 100% in [4]; 101% in assay [5]; 97.9% in assay [6]. Also, the growth was 75.3% in assay [7]; 94.4% in [8]; 87.1% in [9]; 108% in [10]; 91.4% in [11]; 100% in assay [12]. Moreover, the growth in [13] was 80.9%; in [14], 98.3%; in [15], 95%; in assay [19], 87.9%; in assay [16] it was 82.6%; in assay [17], 64.9%.
With `Nc1nc(-c2cccc([N+](=O)[O-])c2)c(N=Nc2ccc([N+](=O)[O-])cc2Cl)s1`, the growth is 3.38% (active) in assay [1]; 10.7% in assay [2]; -1.14% (active) in [3]; 17% in assay [4]; 10.3% in assay [5]; 5.14% (active) in assay [6]. For the same compound, the growth in assay [7] is -76.6% (active); in [8], 1.4% (active); in assay [9] it was 14.1%; in [10], 22.8%; in assay [11], 6.7% (active); in [12], 5.24% (active). The growth in assay [13] was 10.5%; in [14] it was 22.7%; in assay [15] it was 7.06% (active); in assay [19], 4.29% (active); in assay [17], 13%; in assay [18], 7.78% (active).
For the compound `CCN1CCN(C(=O)[C@]23CCC(C)(C)C[C@H]2C2=CC[C@@H]4[C@@]5(C)Cc6c([nH]c7ccccc67)C(C)(C)[C@@H]5CC[C@@]4(C)[C@]2(C)CC3)CC1`, the growth was 79.6% in [1]; 88.3% in assay [2]; 87.3% in [3]; 91.9% in assay [4]; 83.1% in assay [5]; 75.3% in [6]. Besides, the growth in [7] is 97.3%; in [8] it was 94.8%; in assay [9], 76%; in assay [10], 95.5%; in assay [11] it was 90%; in [13], 75.8%. For the same compound, the growth in assay [14] was 119%; in [15] it was 85%; in [19] it was 65%; in [16] it was 97.5%; in [17], 80%.
On to `CCOC(=O)C1=NNC(c2ccc(Cl)cc2)C1C(=O)N1C(=S)NC(=O)C1CC(C)C` (configuration not stated), for which the growth in assay [1] was 105%; in assay [2] it was 116%; in assay [3], 100%; in assay [4] it was 98.3%; in assay [5], 105%; in [6] it was 96.8%. Further, the growth in assay [7] was 106%; in assay [8], 94.2%; in [9], 103%; in assay [10], 103%; in assay [11], 84.5%; in assay [12] it was 99.4%. For the same compound, the growth was 81.4% in assay [13]; 164% in assay [14]; 93.3% in assay [15]; 85.2% in assay [19]; 95% in [16]; 100% in assay [17]. Moreover, in [18], the growth is 89.5%.
